Screening results from PubChem BioAssay.
CBFb-RUNX1 inh – CBF-beta/RUNX1 interaction disruption; Potency, µM (titrated, usually from 59.8 µM), hits mostly inhibitors; AID 1477; 230,000 tested, under 10 active; Q01196+Q13951; AlphaScreen CBFb-His/RUNX1-biotin binding, biochemical
Target sequence (Q01196 whole entry, looked up): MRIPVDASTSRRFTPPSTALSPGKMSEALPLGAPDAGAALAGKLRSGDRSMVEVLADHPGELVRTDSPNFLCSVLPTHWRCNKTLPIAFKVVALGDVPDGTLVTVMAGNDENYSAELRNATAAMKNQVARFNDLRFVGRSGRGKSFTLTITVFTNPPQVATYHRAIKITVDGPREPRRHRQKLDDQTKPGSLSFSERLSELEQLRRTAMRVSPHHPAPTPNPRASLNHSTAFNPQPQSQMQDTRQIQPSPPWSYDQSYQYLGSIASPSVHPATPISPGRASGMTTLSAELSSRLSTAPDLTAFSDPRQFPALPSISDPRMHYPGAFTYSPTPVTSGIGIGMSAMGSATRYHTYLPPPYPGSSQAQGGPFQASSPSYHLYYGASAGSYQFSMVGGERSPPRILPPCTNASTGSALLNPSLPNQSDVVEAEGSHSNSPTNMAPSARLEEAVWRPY
Target sequence (Q13951 whole entry, looked up): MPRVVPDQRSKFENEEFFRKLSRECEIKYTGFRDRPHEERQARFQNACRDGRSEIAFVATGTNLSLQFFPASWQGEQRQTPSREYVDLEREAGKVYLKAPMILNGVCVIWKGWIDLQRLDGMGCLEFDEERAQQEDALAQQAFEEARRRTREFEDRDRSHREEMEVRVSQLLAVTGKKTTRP
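Room-temperature protein-protein interaction test with 30 nM each of His-tagged CBF-beta and biotinylated RUNX1, 15 min with compound, then 90 min with nickel plus streptavidin beads. Signal read in AlphaScreen mode.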
KinaseGlo FLuc – counter-screen: inhibitors of Kinase-Glo firefly luciferase; Q27757; Kinase-Glo luciferase, ATP luminescence, 8 min; Potency, µM (titrated, usually from 38.3 µM), most hits filed as inhibitors; 200,000 tested, 0.28% active; AID 1379; also: nearly all actives have a fitted effect of over 60% in size
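Substrate mix (final 50 mM imidazole pH 7.2, 50 mM KCl, 7 mM MgCl2, 10 uM ATP, 0.01% Tween 20, 0.05% BSA) plus pin-tool compound, then Kinase-Glo detection mix; 8 min ambient, luminescence read.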
TCR act – activators of T cell receptors; AID 504894; 330,000 tested, under 10 active; Potency, µM (highest dose often 9.22 µM), most hits filed as activators; primary human leukocytes, anti-CD3, IL-2 HTRF, 48 h
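Primary human leukocytes incubated 48 hr with anti-CD3 beads plus compound, without co-stimulation. Secreted IL-2 measured by HTRF (europium cryptate/d2 anti-IL-2 pair, 320 nm excitation, 665 nm emission).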
TRPV1 PAM – human TRPV1 potentiation. Q8NER1. TRPV1-expressing cells, Fluo-8 calcium influx, capsaicin EC20 potentiation. potentiation, % at 8.33 µM. 320,000 tested, 0.02% active. AID 540277; in the data active = potentiation above about 80%; inconclusive = between about 30% and that limit
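Cells expressing TRPV1 were dye-loaded with Fluo-8 and read kinetically: 10 s baseline, 3 min after compound (agonist portion), then 2 min after EC20 capsaicin (allosteric enhancer portion). Calcium-bound dye fluorescence at 480/520 nm.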
MBNL1 CUG block – inhibitors of human MBNL1 binding to CUG repeat RNA. Potency, µM (top dose mostly 57.5 µM), most hits filed as inhibitors. 280,000 tested, 0.036% active. Q9NR56. AID 2675. TR-FRET MBNL1-His/biotin-(CUG)12 binding, 665/545 ratio; active = well fitted inhibition curve with a large enough effect in the signal ratio, with a control signal flat, not every such curve was filed as active; inconclusive = small, poorly fitted or top-dose-only effect, or effect the other way, or a change in a side signal; inactive = no such curve, though single readings can be large or run the other way; the % refers to the signal ratio
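MBNL1-His + Biotin-(CUG)12, cpd titration 92 nM–58 uM; Tb anti-His Ab 0.055 ng/ul, SA-XL665 5 nM (final); 60 min RT; ratiometric 665/545 nm, Ex 340 nm; normalized to buffer and full-complex controls.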
TRPV1 ag – activates the human vanilloid receptor TRPV1. TRPV1-expressing cells, Fluo-8 calcium influx, agonist mode. activation, % at 8.33 µM. 320,000 tested, 0.19% active; in the data active = activation above about 80%; inconclusive = between about 30% and that limit
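TRPV1-expressing cells were cultured overnight at 35.5C and loaded with Fluo-8 calcium dye for 40 to 90 min at room temperature. After a 10 s baseline, compound was added and calcium influx was read kinetically for 3 min (ex 480/em 520 nm).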
Hits are given with their value; [ ] = another dose, or the depositor's remark. Compounds with a hit are over-represented: about 0.35% of the library has one in this group of screens. Unless noted, calls follow the shape of the dose curve; as a rule, active = well fitted curve in the direction sought with a large enough effect; inconclusive = small, poorly fitted or top-dose-only effect, or another doubt; inactive = no such curve, though single readings can be large; an effect the other way counts as inactive or inconclusive.

O=c1[nH]c(/C=C/c2ccc(Br)cc2)nc2ccccc12 was read as TCR act inactive, TRPV1 PAM inactive, MBNL1 CUG block inactive and TRPV1 ag inactive.
`COc1ccc(C(=O)N=c2nc3ccccn3s2)cc1` gave CBFb-RUNX1 inh inactive, KinaseGlo FLuc 7.9µM, TCR act inactive and MBNL1 CUG block inactive.
`O=C(Nn1cnnc1)c1cc(Cl)cc(Cl)c1` gave TCR act inactive, TRPV1 PAM inactive, MBNL1 CUG block inactive and TRPV1 ag inactive.
For CCN(CCNC(=O)c1ccc(C#N)cc1)c1cccc(C)c1 the results were TCR act inactive, TRPV1 PAM inactive, MBNL1 CUG block inactive and TRPV1 ag 91.
For O=C(/C=C/c1ccnc2ccccc12)c1cccs1 the results were CBFb-RUNX1 inh inactive, KinaseGlo FLuc 13µM, TCR act inactive, TRPV1 PAM inactive, MBNL1 CUG block inactive and TRPV1 ag inactive.
`CN1CCC(CNC(=O)c2ccc(Cc3nc4ccccc4[nH]3)cc2)CC1` gave KinaseGlo FLuc inactive.
CCCCCC(=O)NC(NC(=S)N1CCOCC1)C(Cl)(Cl)Cl (stereo not given) was read as CBFb-RUNX1 inh inactive, KinaseGlo FLuc inactive, TCR act inactive, TRPV1 PAM inactive, MBNL1 CUG block inactive and TRPV1 ag 83.
For CCCOc1ccc(/C=C/C(=O)N2CCOCC2)cc1 the results were TCR act inactive, TRPV1 PAM inactive, MBNL1 CUG block inactive and TRPV1 ag 89.
`O=S(=O)(Nc1cccc2ccccc12)c1cccc2ccccc12` gave TRPV1 PAM inactive and TRPV1 ag inactive.
For C/C(=N\NC(=O)c1ccccc1O)c1cccs1 the results were CBFb-RUNX1 inh inactive, KinaseGlo FLuc 11.2µM, TCR act inactive, TRPV1 PAM inactive, MBNL1 CUG block inactive and TRPV1 ag inactive.
COc1ccc(C(=O)Nc2ccc(C3=NNC(=O)CC3C)cc2NC(=O)c2ccc(OC)cc2)cc1 (stereo not given) was read as CBFb-RUNX1 inh inactive, KinaseGlo FLuc inactive, TCR act inactive, TRPV1 PAM inactive, MBNL1 CUG block inactive and TRPV1 ag 84.
COc1ccc(O)c(C(=O)c2cnn(-c3ccccc3)c2)c1 was read as TCR act inactive, TRPV1 PAM inactive, MBNL1 CUG block inactive and TRPV1 ag inactive.
CC(=O)c1ccc(Nc2nc(C)nc3c2oc2ccccc23)cc1 was read as CBFb-RUNX1 inh inactive, KinaseGlo FLuc inactive, TRPV1 PAM inactive, MBNL1 CUG block inactive and TRPV1 ag inconclusive.
Screening COc1ccccc1NC(=O)Nc1ccnn1C1CCN(C(=O)c2ccccn2)CC1 returned TCR act inactive, TRPV1 PAM inactive, MBNL1 CUG block inactive and TRPV1 ag inactive.
CCNC(=S)NNC(=O)c1cc(-c2cccc(OC)c2)nc2ccccc12 was read as CBFb-RUNX1 inh inactive, KinaseGlo FLuc inconclusive, TCR act inactive, TRPV1 PAM inactive, MBNL1 CUG block inactive[11.5 µM] and TRPV1 ag inactive.
COc1ccc2nc(N=Nc3ccc(N(C)C)cc3)sc2c1 was read as CBFb-RUNX1 inh inconclusive, KinaseGlo FLuc 11µM, TCR act inactive, TRPV1 PAM inactive, MBNL1 CUG block inactive and TRPV1 ag inactive.
Screening C=CC(=O)OCC(CO)(COC(=O)C=C)COC(=O)C=C returned CBFb-RUNX1 inh inactive.
For C(=C\c1ccco1)/c1nc2ccccc2[nH]1 the results were CBFb-RUNX1 inh inactive, KinaseGlo FLuc 12.6µM, TCR act inactive, TRPV1 PAM inactive, MBNL1 CUG block inconclusive and TRPV1 ag inconclusive.
CCc1c(C)nc(N2CCN(c3cccc(OC)c3)CC2)[nH]c1=O was read as TCR act inactive, TRPV1 PAM inactive, MBNL1 CUG block inactive and TRPV1 ag inactive.
Screening COC(=O)c1c(NC(=O)c2nc3nc(C)cc(C(F)F)n3n2)sc2c1CCC2 returned CBFb-RUNX1 inh inactive, KinaseGlo FLuc inactive, TCR act inactive, TRPV1 PAM 91, MBNL1 CUG block inactive and TRPV1 ag inactive.
Screening CC(=NCc1ccco1)c1c(C)[nH]n(-c2nc3ccccc3s2)c1=O returned CBFb-RUNX1 inh inactive, TCR act inactive, TRPV1 PAM inactive, MBNL1 CUG block inactive and TRPV1 ag inactive.
For Cc1[nH]c2ccccc2c1C(=O)COC(=O)Cn1cnc2ccccc21 the results were CBFb-RUNX1 inh inactive, TCR act inactive, TRPV1 PAM inactive, MBNL1 CUG block inactive and TRPV1 ag inactive.
`O=C(Nc1ccccc1)c1cc(-c2ccccc2Cl)no1` gave CBFb-RUNX1 inh inactive, KinaseGlo FLuc inactive, TCR act inactive, TRPV1 PAM inactive, MBNL1 CUG block inactive and TRPV1 ag 85.
O[C@@H](c1cc(-c2ccc(Cl)cc2)nc2ccccc12)C1CCCCN1 (stereo not given in full) was read as KinaseGlo FLuc inactive[7.66 µM].
CC1CN(c2nc3c(c(=O)n(Cc4ccc(Cl)cc4)c(=O)n3C)n2C)CC(C)O1 (stereo not given) was read as CBFb-RUNX1 inh inactive, KinaseGlo FLuc inactive, TCR act inactive, TRPV1 PAM inactive, MBNL1 CUG block inactive and TRPV1 ag 106.
For Cc1ccccc1-c1nc(-c2ccccn2)no1 the results were CBFb-RUNX1 inh inactive, KinaseGlo FLuc 6.3µM, TCR act inactive, TRPV1 PAM inactive, MBNL1 CUG block inactive and TRPV1 ag inactive.
For COc1ccc(-c2cn3ccccc3n2)cc1OC the results were CBFb-RUNX1 inh inactive, KinaseGlo FLuc 11.2µM, TCR act inactive, TRPV1 PAM inactive, MBNL1 CUG block inactive and TRPV1 ag inactive.
Screening Cc1ccc(-c2cc(=O)c3ccccc3[nH]2)cc1 returned CBFb-RUNX1 inh inactive, KinaseGlo FLuc inactive, TCR act inactive, TRPV1 PAM inactive, MBNL1 CUG block inactive and TRPV1 ag inactive.
For COc1ccc(CCNC(=O)C2CC(=O)N(c3ccc(Br)cc3)C2)cc1OC (stereo not given) the results were CBFb-RUNX1 inh inactive, KinaseGlo FLuc inactive, TCR act inactive, TRPV1 PAM inactive, MBNL1 CUG block inactive and TRPV1 ag inactive.
`Cc1nc(C(F)(F)F)ccc1C(=O)Nc1ccc(C(F)(F)F)cn1` gave CBFb-RUNX1 inh inactive, TCR act inactive, TRPV1 PAM inactive and TRPV1 ag 82.
`N/C(=N\OC(=O)c1ccccc1)c1ccccn1` gave CBFb-RUNX1 inh inactive, KinaseGlo FLuc 1.4µM, TCR act inactive, TRPV1 PAM inactive, MBNL1 CUG block inactive and TRPV1 ag inactive.
COC(=O)N1C2=C(c3ccccc3[C@@H]1CC(=O)Nc1ccc3cc4ccccc4cc3c1)[C@@H]1C(=O)N(c3ccccc3)C(=O)[C@@H]1[C@H](C)C2 was read as CBFb-RUNX1 inh inactive[13.1 µM] and KinaseGlo FLuc inactive[7.66 µM].
Screening N/C(=N\OC(=O)c1cccc(F)c1)c1ccccc1 returned CBFb-RUNX1 inh inactive, KinaseGlo FLuc 11µM, TCR act inactive, TRPV1 PAM inactive, MBNL1 CUG block inactive and TRPV1 ag inactive.
O=Nc1c2cc(-c3ccccc3)[nH]nc-2c2ccccc12 was read as CBFb-RUNX1 inh inactive, KinaseGlo FLuc 2.2µM, TCR act inactive, TRPV1 PAM inactive, MBNL1 CUG block inconclusive and TRPV1 ag inactive.
